The results in this text go back to PubChem BioAssay.

Experiment [1] deals with Human papillomavirus type 1a protein E7 (residues 44-93). The experiment is described as follows: small molecules binding HPV E7 44-93 – biochemical, small-molecule microarray, residues 44-93, 635 nm fluorescence, primary screen (AID 1108).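 Further: E7 fragment applied at 1 µg/mL in TBST for 1 h at 4 C; score combines spot fluorescence with its signal to noise ratio.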 Particulars: fluorescence 635 nm, higher = more signal.
Experiment [2] can be described thus: hepatitis C replication reporter changes, two-sided – Huh7 cells, luciferase reporter, HCV replication inhibitor project, primary screen (AID 1109).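 Further: huh7 hepatoma cells harbouring a luciferase neomycin HCV replicon reporter; luciferase luminescence as measure of HCV replicon replication; test concentration not given here.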 The note with it: Huh7 HCV replicon luciferase reporter, 48 h; higher = more signal. For orientation: In a reporter assay the amount or activity of a reporter protein is the signal.
Experiment [3] addresses Left-right determination factor 2 (Homo sapiens) (UniProt O00292). The experiment is described as follows: small molecules binding LEFTY2 protein – biochemical, small-molecule microarray, 635 nm fluorescence scan, primary screen (AID 1110). Particulars: higher = more signal.
The target in experiment [4] is Calmodulin-1 (Homo sapiens) (UniProt P0DP23). The experiment is described as follows: small molecules binding calmodulin-1 with EGTA – biochemical, small-molecule microarray, Cy5-labelled CALM1, profiling panel (AID 1111).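 Further: labelled calmodulin applied in Tris saline Tween buffer holding calcium plus EGTA and DTT.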 Particulars: Cy5-CALM1 binding fluorescence, higher = more signal.
For experiment [5] the target is unchanged. The experiment is described as follows: small molecules binding Ca-loaded calmodulin-1 – biochemical, small-molecule microarray, Cy5-labelled CALM1, plus calcium, artefact control for SMM control-protein annotation, profiling panel (AID 1112).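 Further: score merges spot fluorescence with signal to noise from triplicate slides.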 The note with it: Cy5-CALM1 binding fluorescence, higher = more signal.
The nature of experiment [6]: probe aWnt5a binding to arrayed compounds – biochemical, biotinylated probe, 635/667 nm fluorescence, primary screen (AID 1113).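 Further: score merges 667 nm fluorescence intensity with signal-to-noise per printed feature.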 Particulars: small-molecule microarray, higher = more signal.
Experiment [7] is described as follows: probe aShh binding to arrayed compounds – biochemical, biotinylated probe, 635/667 nm fluorescence, primary screen (AID 1114).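 Further: probe is biotin-labelled aShh protein from a stem cell growth factor screen; measures binding of labelled protein to compounds printed on the slide; score merges feature fluorescence at 667 nm with signal-to-noise.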 The note with it: small-molecule microarray, higher = more signal.
The nature of experiment [8]: probe aNog binding to arrayed compounds – biochemical, biotinylated probe, 635/667 nm fluorescence, primary screen (AID 1115).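 Further: probe is biotinylated aNog protein used at 0.15 µg/mL for 1 h at 4 C; z-score combines 667 nm fluorescence of each spot with its signal to noise.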 The note with it: small-molecule microarray, higher = more signal.
The target in experiment [9] is Torsin-1A-interacting protein 1 (Homo sapiens) (UniProt Q5JTV8). Description: compound microarray binding of lysate hLAP1 – cell lysate, small-molecule microarray, COS7 lysate, 635/667 nm fluorescence, primary screen (AID 1116). The note with it: 635 nm fluorescence, higher = more signal.
Sequence of Torsin-1A-interacting protein 1 (Homo sapiens) (Q5JTV8 whole entry, looked up): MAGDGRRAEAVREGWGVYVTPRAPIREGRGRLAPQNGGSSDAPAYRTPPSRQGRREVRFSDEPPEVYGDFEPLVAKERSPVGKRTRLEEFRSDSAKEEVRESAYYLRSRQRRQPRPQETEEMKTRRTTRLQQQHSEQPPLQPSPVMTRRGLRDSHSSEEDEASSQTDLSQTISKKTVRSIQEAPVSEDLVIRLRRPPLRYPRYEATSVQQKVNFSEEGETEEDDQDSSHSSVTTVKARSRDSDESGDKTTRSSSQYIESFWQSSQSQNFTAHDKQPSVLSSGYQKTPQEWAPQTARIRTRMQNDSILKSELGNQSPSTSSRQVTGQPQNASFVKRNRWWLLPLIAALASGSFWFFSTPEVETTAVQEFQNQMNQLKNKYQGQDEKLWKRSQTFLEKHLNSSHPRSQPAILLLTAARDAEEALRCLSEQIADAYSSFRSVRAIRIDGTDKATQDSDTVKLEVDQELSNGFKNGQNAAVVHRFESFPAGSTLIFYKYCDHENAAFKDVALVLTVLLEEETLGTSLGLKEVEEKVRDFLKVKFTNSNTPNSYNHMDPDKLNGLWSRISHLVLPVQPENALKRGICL
In experiment [10] the target is Alpha-bungarotoxin (Bungarus multicinctus) (UniProt P60615). Description: compounds binding labelled alpha-BTX control protein – biochemical, small-molecule microarray, Alexa647 label, 635/667 nm fluorescence, artefact control for SMM control protein annotation, profiling panel (AID 1117). Particulars: alpha-BTX-A647 binding fluorescence, higher = more signal.
Sequence of Alpha-bungarotoxin (Bungarus multicinctus) (P60615 whole entry, looked up): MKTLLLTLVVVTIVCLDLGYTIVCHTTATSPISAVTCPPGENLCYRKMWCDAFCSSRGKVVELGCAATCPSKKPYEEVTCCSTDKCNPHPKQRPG
The target in a further experiment is Albumin (Bos taurus) (UniProt P02769). The experiment is described as follows: compounds binding labelled BSA control protein – biochemical, small-molecule microarray, Alexa647 label, 635/667 nm fluorescence, artefact control for SMM control protein annotation, profiling panel (AID 1118).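 Further: score merges 667 nm emission intensity and signal-to-noise per printed compound spot.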 Particulars: BSA-A647 binding, fluorescence 635 nm, higher = more signal.
Sequence of Albumin (Bos taurus) (P02769 whole entry, looked up): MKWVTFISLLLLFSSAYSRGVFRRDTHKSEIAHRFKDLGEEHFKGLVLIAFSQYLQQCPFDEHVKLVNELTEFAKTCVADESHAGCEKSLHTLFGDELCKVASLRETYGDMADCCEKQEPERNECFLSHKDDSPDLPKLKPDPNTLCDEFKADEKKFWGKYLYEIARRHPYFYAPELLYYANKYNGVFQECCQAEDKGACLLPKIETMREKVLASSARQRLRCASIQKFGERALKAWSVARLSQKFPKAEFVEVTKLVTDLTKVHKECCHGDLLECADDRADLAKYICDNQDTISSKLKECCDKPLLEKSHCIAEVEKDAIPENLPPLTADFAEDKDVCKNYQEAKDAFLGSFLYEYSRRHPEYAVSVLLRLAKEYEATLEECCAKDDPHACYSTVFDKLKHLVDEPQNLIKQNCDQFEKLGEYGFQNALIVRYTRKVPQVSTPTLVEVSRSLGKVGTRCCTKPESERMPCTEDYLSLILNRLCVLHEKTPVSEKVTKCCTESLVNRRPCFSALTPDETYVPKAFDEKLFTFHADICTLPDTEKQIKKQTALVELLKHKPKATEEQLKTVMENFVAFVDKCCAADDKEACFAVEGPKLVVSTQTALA

A short description of experiment [11]: probe aXIP binding to arrayed compounds – biochemical, NeuroSMM set, 635/667 nm fluorescence, primary screen (AID 1119).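 Further: probe is the protein aXip251-270 applied at 1 µg/mL to compound-printed slides; binding of probe to printed compounds measured as 667 nm fluorescence plus signal to noise.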 Particulars: small-molecule microarray, higher = more signal, called active from +8 up or from −8 down.
The nature of experiment [12]: probe aNOTCH3 binding on compound microarray – biochemical, small-molecule microarray, 635/667 nm fluorescence, primary screen (AID 1120).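 Further: probe is a biotin-tagged antibody raised against NOTCH3 rather than NOTCH3 protein; score merges spot fluorescence near 667 nm with spot signal to noise.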 The note with it: higher = more signal.
The nature of experiment [13]: probe aNOTCH2 binding on compound microarray – biochemical, small-molecule microarray, 635/667 nm fluorescence, primary screen (AID 1121).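 Further: score merges feature fluorescence read at 667 nm with its signal to noise.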 Particulars: higher = more signal.
The target in experiment [14] is Carbonic anhydrase 2 (Homo sapiens) (UniProt P00918). Description: compounds binding carbonic anhydrase 2 – biochemical, small-molecule microarray, Alexa647-labelled CAII, profiling panel (AID 1122). The note with it: CAII-A647 binding fluorescence, higher = more signal.
A short description of experiment [15]: COS7 lysate on small-molecule microarray, probe aHis, 635 nm (AID 1123).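 Further: z-score combines 667nm fluorescence intensity with signal-to-noise per printed compound spot.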 Particulars: COS7 cell lysate, fluorescence, higher = more signal.
A short description of experiment [16]: probe aLAP1 signal on lysate-treated microarray – cell lysate, small-molecule microarray, COS7 lysate, primary screen (AID 1124).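 Further: lysate comes from COS7 cells expressing LAP1 and is applied at 0.3 µg/mL; score merges spot fluorescence near 667 nm with signal-to-noise over triplicate slides.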 Particulars: probe aLAP1, fluorescence, higher = more signal.
A further experiment deals with Sam68 (KHDRBS1). Description: compounds binding KHDRBS1 protein – biochemical, small-molecule microarray, 635 nm fluorescence, primary screen (AID 1125).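 Further: score merges 667 nm channel intensity with signal to noise over triplicate slides.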 Particulars: higher = more signal.
The test system of experiment [17] is Chordin-like protein 2 (CHRDL2). The experiment is described as follows: compounds binding chordin-like 2 – biochemical, small-molecule microarray, 635 nm fluorescence, primary screen (AID 1126).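 Further: printed compound slides probed with Chrdl2 protein at 4 µg/mL for 1 h at 4 C; score merges 667 nm emission intensity with signal to noise over three replicate slides.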 Particulars: fluorescence 635 nm, higher = more signal.
The target of experiment [18] is Concanavalin-A (Canavalia ensiformis) (UniProt P02866). The experiment is described as follows: compounds binding concanavalin A lectin – biochemical, small-molecule microarray, Alexa647 label, 635 nm, artefact control for SMM control protein annotation, primary screen (AID 1127).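 Further: z combines 667 nm emission intensity with signal-to-noise across three replicate slides.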 The note with it: ConA-A647 binding fluorescence, higher = more signal.
Sequence of Concanavalin-A (Canavalia ensiformis) (P02866 whole entry, looked up): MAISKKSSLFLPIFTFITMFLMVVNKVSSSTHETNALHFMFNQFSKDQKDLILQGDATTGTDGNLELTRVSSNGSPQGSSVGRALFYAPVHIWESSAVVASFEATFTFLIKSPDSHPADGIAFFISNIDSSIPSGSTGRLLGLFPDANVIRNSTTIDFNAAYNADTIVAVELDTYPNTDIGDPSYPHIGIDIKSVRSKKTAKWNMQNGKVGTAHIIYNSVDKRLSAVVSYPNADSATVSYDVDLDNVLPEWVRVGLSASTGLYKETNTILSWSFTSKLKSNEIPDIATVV

Each structure is given as a SMILES string. Calls of active or inactive are those of the source.

Sequence of Left-right determination factor 2 (Homo sapiens) (O00292 whole entry, looked up): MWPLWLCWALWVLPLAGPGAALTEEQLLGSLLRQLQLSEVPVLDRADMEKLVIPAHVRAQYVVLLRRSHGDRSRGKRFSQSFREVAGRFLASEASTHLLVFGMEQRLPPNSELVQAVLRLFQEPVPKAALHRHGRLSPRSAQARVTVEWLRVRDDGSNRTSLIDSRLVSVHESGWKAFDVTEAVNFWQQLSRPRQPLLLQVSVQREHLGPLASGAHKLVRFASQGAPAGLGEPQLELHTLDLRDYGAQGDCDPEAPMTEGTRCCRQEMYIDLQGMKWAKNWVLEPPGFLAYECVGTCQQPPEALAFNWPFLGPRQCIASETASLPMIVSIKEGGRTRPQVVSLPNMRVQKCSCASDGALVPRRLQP

Turning to `O=C1C=CC(=O)[C@@H]2CC(COc3ccccc3)=C3[C@@H](CCc4ccccc4)OB(O)C[C@@H]3[C@H]12`, the composite z-score in [1] is 0.23; in experiment [3], 0.41; in experiment [4] it was -0.413; in experiment [5], -1.09; in experiment [6] it was -0.0819; in experiment [7], 0.0121. The composite z-score in [8] was -0.175; in [9], 0.0342; in [10], 0.361; in the experiment with Albumin (Bos taurus), -0.182; in experiment [12] it was -0.0647; in experiment [13] it was -0.219. For the same compound, the composite z-score in experiment [14] was -0.0292; in experiment [15] it was 0.113; in [16] it was -0.17; in the experiment with Sam68 (KHDRBS1), 0.359; in experiment [17] it was 0.299; in experiment [18], 0.238. In experiment [2], the z-score is -1.64. In experiment [11], the composite Z-score was 0.155 (inactive).
Regarding `COc1ccc(C(=O)Nc2cccc(CN3C(=O)[C@]4(O[C@H](CC(=O)N5CCC[C@H]5CO)[C@@H]([Si](C)(C)c5ccc(OC)cc5)[C@@H]4C)c4ccccc43)c2)cc1`, the composite z-score in experiment [1] is 1.23; in experiment [3], 0.419; in experiment [4], 0.418; in experiment [5] it was 0.252; in experiment [6], -0.0285; in [7], -0.0959. Further, the composite z-score was 0.0733 in experiment [8]; 1.06 in [9]; 0.954 in [10]; 0.114 with Albumin (Bos taurus); -0.0044 in experiment [12]; -0.112 in experiment [13]. Also, the composite z-score stood at 0.485 in [14]; 1.79 in experiment [15]; 0.276 in experiment [16]; 1.01 in the experiment with Sam68 (KHDRBS1); 0.76 in [17]; 1.02 in experiment [18]. Also, the z-score in [2] was -2.84. Moreover, the composite Z-score in [11] is 0.535 (inactive).
For the compound `CO[C@H]1O[C@H](CO)[C@@H](OC(=O)Nc2ccc(Oc3ccccc3)cc2)[C@H](OC(=O)Nc2ccccc2)[C@H]1OC(=O)Nc1ccccc1`, the composite z-score in [1] is 0.838; in [3], 0.62; in experiment [4] it was 1.26; in experiment [5] it was -0.278; in experiment [6] it was 0.143; in [7], -0.0789. The composite z-score is 0.149 in experiment [8]; 1.2 in experiment [9]; 1.8 in experiment [10]; 0.832 with Albumin (Bos taurus); 0.295 in experiment [12]; -0.0064 in [13]. The composite z-score is 0.467 in [14]; 2.09 in experiment [15]; -0.0652 in [16]; 1.3 in the experiment with Sam68 (KHDRBS1); -0.0078 in [17]; 1.16 in experiment [18]. In [2], this compound returned a z-score of -2.88. Also, the composite Z-score in experiment [11] is 0.914 (inactive).
As for `CCN(CC)c1ccc(N2CC=CC34O[C@@H]5/C=C\CCCOC(=O)C5[C@H]3C(=O)N(C(CO)C(C)C)[C@@H]4C2=O)cc1` (stereo not given in full), the composite z-score in [1] is -0.22; in experiment [3], -0.393; in experiment [4] it was -0.956; in [5] it was -1.15; in [6] it was -0.0758; in [7] it was -0.221. For the same compound, the composite z-score in experiment [8] is -0.164; in [9], -0.0861; in experiment [10], -0.692; in the experiment with Albumin (Bos taurus), -1.18; in experiment [12], -0.165; in [13], -0.123. The composite z-score in experiment [14] is 0.827; in [15], -0.21; in [16], -0.32; in the experiment on Sam68 (KHDRBS1), -0.384; in experiment [17] it was -0.684; in [18] it was -0.467. Further, the z-score in experiment [2] is -0.132. Further, the composite Z-score in experiment [11] was 0.0855 (inactive).
As for `C=CCOC(=O)[C@H]1[C@@H]2C(=O)O[C@@H](c3ccccc3)[C@@H](c3ccccc3)N2[C@@H](c2ccc(OCCOC(=O)[C@@H]3C[C@@H]4C(=O)N5CCC[C@H]5C(=O)N4[C@@H]3c3ccc(O)cc3)cc2)[C@]12C(=O)Nc1ccccc12`, the composite z-score in experiment [1] is 1.4; in experiment [3], 0.677; in experiment [4], 0.823; in experiment [5], 0.0257; in [6], -0.1; in experiment [7] it was 0.0121. Moreover, the composite z-score in experiment [8] was -0.467; in experiment [9], 0.808; in experiment [10], 1.18; in the experiment with Albumin (Bos taurus), -0.854; in experiment [12], 0.299; in experiment [13], -0.104. Also, the composite z-score in [14] was found to be 0.268; in experiment [15], 1.36; in experiment [16], 0.261; with Sam68 (KHDRBS1), 1.33; in [17], 1.03; in experiment [18], 0.93. The compound also had a z-score in experiment [2] of -1.81. Further, in experiment [11], the composite Z-score was 0.0088 (inactive).
As to `CCOC(=O)C1=C[C@@H](CC)N(S(=O)(=O)c2ccc(C)cc2)[C@H]1c1ccccc1`, the composite z-score was 1.36 in experiment [1]; 0.0917 in experiment [3]; 1.07 in [4]; 0.26 in experiment [5]; 0.0799 in experiment [6]; -0.0709 in experiment [7]. In addition, the composite z-score came to 0.925 in experiment [8]; 0.905 in experiment [9]; 0.54 in experiment [10]; 0.874 in the experiment with Albumin (Bos taurus); 0.0539 in experiment [12]; 0.0572 in [13]. For the same compound, the composite z-score in experiment [14] is 0.526; in experiment [15], 1.35; in experiment [16] it was 0.83; in the experiment with Sam68 (KHDRBS1), 1.29; in experiment [17] it was 0.0777; in experiment [18], 1.1. This compound also yielded a z-score in experiment [2] of -2.23. Also, in [11], the composite Z-score is 0.339 (inactive).
